In all, about 340,000 compounds went through this assay and about 1,000 (0.29%) were called active. Rule as the data show it: inconclusive = inhibition above about 29% without an active follow-up result; inactive = below that. A selection follows. Measured potencies and affinities stand elsewhere.
Biological target: Genome polyprotein (Dengue virus type 2 (strain 16681-PDK53)) (UniProt P29991)
Assay: Dengue-2 NS5 methyltransferase inhibitors, primary screen, biochemical, confirmation dose response (AID 588689)
Conditions: Dengue-2 NS5 methyltransferase capping enzyme assay, at 25 µM, stronger effect = higher value

SMILES | inhibition | inhibition (measured here: pilot screen replicate inhibition)
O=S(=O)(/N=C(\Nc1ccc(F)cc1)C(F)(F)F)c1ccccc1 | 3.78% (inactive) | –
COc1ccc(C(=O)C(C)Oc2cccc(NC(=O)c3cccc([N+](=O)[O-])c3)c2)cc1 (stereo not drawn) | 3.25% (inactive) | –
NS(=O)(=O)c1ccc(N=Nc2ccc(O)c3ncccc23)cc1 | 13.7% (inactive) | –
Cc1ccccc1N=Nc1ccc(O)c2ncccc12 | -2.17% (inactive) | –
CCN(CC)c1nc2ccccc2n(Cc2cccc(OC)c2)c1=O | -2.37% (inactive) | –
Cc1ccc(S(=O)(=O)N2CCC[C@H]2C(=O)OCC(=O)c2ccc3c(c2)NC(=O)CO3)cc1 | -4.71% (inactive) | –
O=C(COc1ccccc1[N+](=O)[O-])Nc1cc(Cl)ccc1C(=O)O | 0% (inactive) | –
O=C(COc1ccccc1C(=O)O)Nc1cccc2ccccc12 | 1.47% (inactive) | –
O=C(Cc1cccc2ccccc12)Nc1cc(Cl)ccc1C(=O)O | -1.36% (inactive) | –
CC(=O)Nc1ccccc1NC(=O)COc1cccc2ccccc12 | -2.63% (inactive) | –
COc1cc(C(C(=O)NC2CCCC2)N(CCO)C(=O)Cn2nnc(-c3ccc(C)o3)n2)ccc1O (stereo not drawn) | 0.83% (inactive) | –
COc1ccc(CCNC(=O)CN(c2cc(OC)ccc2OC)S(=O)(=O)c2ccccc2)cc1 | -15.3% (inactive) | –
N#CC1(c2ccccc2)CCC(=NNS(=O)(=O)c2ccccc2)CC1 (stereo not drawn) | -6.67% (inactive) | –
CCn1c(SCC(=O)NC2CCCCC2)nnc1-c1cccs1 | -2.08% (inactive) | –
Cc1[nH]n(-c2ccccc2)c(=O)c1-c1ccc(Cl)cc1 | -1.62% (inactive) | –
Cc1[nH]n(-c2ccccc2)c(=O)c1C(C[N+](=O)[O-])c1ccc(Cl)cc1 (stereo not drawn) | 4.51% (inactive) | –
CCCc1[nH][nH]c(=O)c1C(c1ccc(Cl)cc1)C(C#N)C#N (stereo not drawn) | -8.33% (inactive) | –
CCCc1[nH][nH]c(=O)c1C(c1ccc(Br)cc1)C(C#N)C#N (stereo not drawn) | -1.4% (inactive) | –
COc1ccc(C(c2c(C)[nH]n(C(N)=S)c2=O)C(C#N)C#N)cc1 (stereo not drawn) | 28% (inactive) | –
Cc1[nH]n(-c2ccccc2)c(=O)c1C(C[N+](=O)[O-])c1ccc(Br)cc1 (stereo not drawn) | 12.4% (inactive) | –
Cc1[nH]oc(=O)c1N=Nc1ccc2[nH]c(=O)[nH]c2c1 | -0.78% (inactive) | –
Cc1c(NC(=O)Nc2cccc(Cl)c2Cl)c(=O)n(-c2ccccc2)n1C | 3.9% (inactive) | –
C/C(N)=C(/C#N)C(=O)COC(=O)[C@@H](NC(=O)c1ccccc1Cl)C(C)C | -7.12% (inactive) | –

SMILES | inhibition | inhibition (measured here: pilot screen replicate inhibition)
CCCCc1nnc(SCC(=O)Nc2nccs2)n1CC | -0.32% (inactive) | –
CC1CCCN(S(=O)(=O)c2ccc3[nH]c(=O)cc(C(=O)NCCCN4CCCCCC4)c3c2)C1 (stereo not drawn) | -5.49% (inactive) | –
O=C1c2cccnc2-c2ncccc21 | 5.95% (inactive) | –
NC1=C(Br)C(=O)c2ncccc2C1=O | 20.2% (inactive) | –
COC1=C(N)C(=O)c2nc(C)ccc2C1=O | 12.3% (inactive) | –
Cc1cccc(N2C(=O)c3ccc(Br)cc3C2=O)n1 | -2.38% (inactive) | –
O=C(OCC(=O)N1CCOCC1)c1ccc[nH]c1=O | -3.24% (inactive) | –
CCN(Cc1ccccc1)C(=O)CCNS(=O)(=O)c1cc(Br)cnc1N | 2.62% (inactive) | –
CC1CCN(c2nc3ccc(C(=O)N4CCN(Cc5ccc6c(c5)OCO6)CC4)cc3s2)CC1 | -4.17% (inactive) | –
COc1ccc2nc(N3CCC(C)CC3)c(C#N)cc2c1 | 14.4% (inactive) | –
COc1ccc2nc(N3CCCC3)c(C#N)cc2c1 | 12.8% (inactive) | –
CC(=O)Nc1ccc(NC(=O)C(C)OC(=O)CCC2CCCCC2)cc1 (stereo not drawn) | 0.32% (inactive) | –
CCN(C(=O)COC(=O)/C=C/c1ccc(Cl)c(Cl)c1)c1c(N)n(Cc2ccccc2)c(=O)[nH]c1=O | 2.22% (inactive) | –
COc1ccccc1OCCCCNC(C)(C)C | -1.39% (inactive) | –
O=C(Nc1ccc(S(=O)(=O)Nc2ncccn2)cc1)c1ccc(Br)o1 | -3.89% (inactive) | –
CC1(C)Cc2c(C#N)c(N)sc(=S)c2CO1 | 4.14% (inactive) | –
N#Cc1c(N)sc2c1CCCCCC2 | -3.42% (inactive) | –
COc1cc2c(cc1OC)C(c1ccccc1F)NCC2 (stereo not drawn) | -3.4% (inactive) | –
O=C(CN1CCC(NC(=O)c2ccccc2Cl)CC1)NCc1ccccc1 | -1.62% (inactive) | –
COc1ccc(CNC(=O)C(C)N2CCN(S(=O)(=O)c3ccccc3F)CC2)cc1 (stereo not drawn) | -2.2% (inactive) | –
C=CCOc1ccc(/C=C2/C(=O)ON=C2C)cc1OC | 28.1% (inactive) | –
CCCOc1ccc(/C=C2/C(=O)ON=C2C)cc1Cl | 12.4% (inactive) | –
COc1ccc(/C=C2/C(=O)ON=C2c2ccccc2)cc1OC | -17.6% (inactive) | –

SMILES | inhibition | inhibition (measured here: pilot screen replicate inhibition)
CCOc1cc(/C=C2\C(=O)ON=C2C)ccc1OCc1ccccc1 | -8.01% (inactive) | –
CCOc1cc(/C=C2/C(=O)ON=C2C)ccc1OCc1ccc(F)cc1 | 24.8% (inactive) | –
COc1cc(/C=C2/C(=O)ON=C2c2ccccc2)ccc1O | -8.45% (inactive) | –
CCOc1ccc(Cl)cc1/C=C1/C(=O)ON=C1C | 20.2% (inactive) | –
CCOc1cc(/C=C2/C(=O)ON=C2C)ccc1O | -24.5% (inactive) | –
NC(=O)c1ccc(NC(=O)c2cccc(Oc3ccccc3)c2)cc1 | -7.28% (inactive) | –
CCn1c(CC(=O)Nc2ccccc2)nnc1SCc1nc2ccccc2c(=O)[nH]1 | -0.79% (inactive) | –
Nc1ncnc2c1ncn2[C@@H]1O[C@H](CNC(=O)[C@H](N)Cc2cscn2)[C@@H](O)[C@H]1O | -4.56% (inactive) | –
NC(=O)c1cc([N+](=O)[O-])ccc1NCc1cccc(N)c1 | -0.8% (inactive) | –
COC(=O)Cn1c(=NC(=O)c2ccc(Cl)s2)sc2cc(C)ccc21 | 4.02% (inactive) | –
O=C(NC(=S)NCc1ccccc1)c1ccccc1[N+](=O)[O-] | -9.35% (inactive) | –
O=C(NCCc1ccccc1)C(=O)Nc1ccc2c(c1)OCCO2 | -12.2% (inactive) | –
O=C(c1ccc(Cl)c(Cl)c1)N1CCN(c2ccccn2)CC1 | -2.38% (inactive) | –
COCCN(C(=O)CSc1nnc(-c2ccccc2F)n1N)c1c(N)n(Cc2ccccc2)c(=O)[nH]c1=O | 11.2% (inactive) | –
CCOc1ccc(OCCCC(=O)NCCOc2ccccc2OC)cc1 | -5.46% (inactive) | –
Cc1cccc(OCC(=O)NC(=S)Nc2ccc(S(=O)(=O)NC3CCCCC3)cc2)c1 | 0% (inactive) | –
CN1CCc2nc(SC(C(=O)O)c3ccccc3)c(C#N)c(-c3cccs3)c2C1 (stereo not drawn) | 23.2% (inactive) | –
CC(C)(C)C(=O)CSc1nc2c(c(-c3cccs3)c1C#N)CCC2 | -8.9% (inactive) | –
Cc1ccc(CNC(=O)CCS(=O)(=O)c2ccc(Br)cc2)cc1 | -2.71% (inactive) | –
Cc1nc2ccccc2c(=O)n1NC(=O)c1ccc(C(C)(C)C)cc1 | -7.84% (inactive) | –
O=C(O)CC(NC(=O)C12CC3CC(CC(C3)C1)C2)c1cccc([N+](=O)[O-])c1 (stereo not drawn) | 4.1% (inactive) | –
O=C(O)c1cccc(-c2ccc(/C=C3/SC(=Nc4ccccc4)N(Cc4cccnc4)C3=O)o2)c1 | 3.26% (inactive) | –
CCN=C1S/C(=C\c2ccc(-c3cccc(C(=O)O)c3)o2)C(=O)N1CC | 0.91% (inactive) | –

SMILES | inhibition | inhibition (measured here: pilot screen replicate inhibition)
COc1ccc(C(=O)CN2C(=O)NC3(CCCc4ccccc43)C2=O)cc1 (stereo not drawn) | -6.6% (inactive) | –
O=C(O)Cn1c(CC(=O)N2CCCC2)nc2ccccc21 | 2.7% (inactive) | –
N#C/C(=C/c1ccc(-c2ccccc2[N+](=O)[O-])o1)C(N)=O | -17.5% (inactive) | –
CCOC(=O)c1cc(-c2ccc(/C=C3/C(=O)NC(=O)C(C#N)=C3C)o2)ccc1Cl | 44.5% (inactive) | –
O=[N+]([O-])c1ccccc1-c1ccc(/C=N/n2cnnc2)o1 | 1.62% (inactive) | –
CC1=C(C#N)C(=O)NC(=O)/C1=C\c1ccc(-c2ccc(C)cc2[N+](=O)[O-])o1 | 23.7% (inactive) | –
O=C(O)/C(=C\c1ccc(-c2ccccc2[N+](=O)[O-])o1)c1ccccc1 | 25.4% (inactive) | –
N#C/C(=C\c1ccc(-c2ccccc2[N+](=O)[O-])o1)C(N)=O | -6.96% (inactive) | –
CCN1C(=O)[C@H]2[C@@H](c3ccc(C)cc3)N3C(=O)N(c4cccc(Cl)c4)C(=O)[C@@]3(Cc3ccccc3)[C@H]2C1=O | 0% (inactive) | –
NC(=O)CSc1oc(-c2ccc(F)cc2)nc1S(=O)(=O)c1ccccc1 | -9.82% (inactive) | –
Cc1ccccc1NC(=O)C1CCC(=O)N1 (stereo not drawn) | -6.11% (inactive) | –
O=C(CNC(=O)c1cccc(S(=O)(=O)N2CCc3ccccc32)c1)Nc1ccccc1Br | 2.25% (inactive) | –
O=C(O)c1cc(N/N=C/c2ccncc2)ccc1Cl | -3.81% (inactive) | –
CSc1ccc(/C=N/Nc2ccc(Cl)c(C(=O)O)c2)cc1 | -1.45% (inactive) | –
COC(=O)C1SCC2C(=O)N(Cc3ccc(F)cc3)CC(=O)N21 (stereo not drawn) | -5.39% (inactive) | –
Cn1c(SCC(=O)Nc2ccc3nc(SCC(=O)N4CCCC4)sc3c2)nnc1-c1ccc(N)cc1 | 9.65% (inactive) | –
O=c1c2ccccc2nc(SCc2cc([N+](=O)[O-])cc3c2OCOC3)n1-c1ccccc1 | -2.94% (inactive) | –
COc1ccc(OC)c(NC(=O)Nc2cccnc2)c1 | 1.62% (inactive) | –
Cc1cc(C)c(NC(=O)CN2C(=O)NC3(CCCCC3)C2=O)c(Cl)c1 | -4.81% (inactive) | –
CCCCn1nc(NS(=O)(=O)c2cccc3nonc23)c2cc3cccc(C)c3nc21 | 27.8% (inactive) | –
CCCn1nc(NS(=O)(=O)c2cccc3nonc23)c2cc3ccccc3nc21 | 0.45% (inactive) | –
COc1ccc(S(=O)(=O)NCC2CCCN(C(=O)CSC)C2)cc1 (stereo not drawn) | -2.61% (inactive) | 0.01%
C=CCN(C(=O)Cc1cccs1)c1nc(-c2ccc(S(C)(=O)=O)cc2)cs1 | -10.3% (inactive) | –

— PubChem BioAssay AID588689 (Southern Research Specialized Biocontainment Screening …, 2011)
